Assay outcomes deposited in PubChem BioAssay by National Center for Advancing Translational Sciences (NCATS).
This excerpt belongs to a sample that is enriched for hits.
Pf Dd2 inh: Plasmodium falciparum Dd2 growth inhibition; Potency, µM (doses to about 28.9 µM), usual class: inhibitors; AID 1347417; 120,000 tested, 4.3% active; P. falciparum Dd2 growth, SYBR Green, 72 h; active = well fitted inhibition curve with a large enough effect; also: nearly all actives have a fitted effect of over 65% in size
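Readout: SYBR Green fluorescence, 485 nm excitation, 535 nm emission, after ~16 h lysis at 37C. Before that, Dd2-infected red cells (2.5% hematocrit) grew 72 h with compound, 29 uM top final concentration.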
Large screens that a line does not name were inactive.

Cn1c(=O)c2c(-c3cccc(Br)c3)n(C(C)(C)CO)cc2n(C)c1=O	none
Cc1ccc(-n2c(=O)c3cccnc3n2CC(=O)Nc2cc(Cl)ccc2C)cc1	none
Cc1cccc(-n2ncc(C(=O)Nc3ccc4c(c3)OCO4)c2C2CCN(C(=O)OC(C)(C)C)CC2)c1	Pf Dd2 inh 10µM
Cc1ncsc1C(=O)N1CCCC(CCc2ccc(F)cc2F)C1 (stereo not drawn)	none
CCOC(=O)c1cnc2ccc(OC)cc2c1NCCc1ccccc1	Pf Dd2 inh 3.98µM
Cc1ccc(C)c(NC(=O)Cn2c(=O)n(-c3ccc(F)cc3)c(=O)c3c2cc(C)n3C)c1	none
COCCn1ncc(N2CCCC(CC(=O)Nc3cc(OC)ccc3OC)C2)cc1=O (stereo not drawn)	none
COC(=O)c1ccc2nc(C[C@@H]3C[C@@H](C(C)C)[C@H](CNCc4ccccc4O)C=C3C)[nH]c2c1	none
O=S1(=O)NCC2(CCN(Cc3ccoc3)CC2)Oc2ncccc21	none
CSc1cccc(NC(=O)O[C@@H]2CC[C@]3(C)C(CC[C@@H](O)[C@H]3CC(=O)N3CCCC3)[C@]2(C)CO)c1 (stereo partly drawn)	Pf Dd2 inh 5.01µM
CC1=C[C@@H](CNC(=O)CN(C)C)[C@H](C(C)C)C[C@H]1Cc1nc2ccc(Cl)cc2[nH]1	Pf Dd2 inh 6.31µM
O=C(c1ccccc1F)N1CCCN(c2cc(-c3ccccc3)[nH]n2)CC1	none
CCCN1CCCn2nc(CNC(=O)Nc3ccccc3SC)cc2C1	none
CCn1cc(CNC2CC(=O)N(CCc3ccccc3)C2)cn1 (stereo not drawn)	none
CCN1C(=O)C2CC3(CCN(S(=O)(=O)c4cccc(OC)c4)CC3)CN2C1=O (stereo not drawn)	none
Fc1ccc(-c2ccc3ncc(Nc4ccc5c(c4)OCO5)n3n2)cc1	none
Cc1ccc(F)cc1S(=O)(=O)N1CCN(C2CCN(CCC(C)C)C2=O)CC1 (stereo not drawn)	none
Cc1nc(C2CCN(C(=O)CNC(N)=O)CC2)cc(N2CCOCC2)n1	none
C[C@H]1[C@@H]2[C@@H](O)C([C@H](C)C(=O)NCc3ccccc3)CC[C@@]2(C)CC[C@@H]1NC(=O)c1ccccc1 (stereo partly drawn)	none
Cc1cc(C)c(CNC(=O)c2cc(-c3cccnc3)cc3c2OCCN3C)c(=O)[nH]1	none
O=C(NC1CCCN(c2cc(-c3ccc(F)cc3)[nH]n2)C1)c1cc(F)ccc1F (stereo not drawn)	none
O=C(Cn1cc(C(=O)c2ccco2)c2ccccc21)Nc1ccccc1C(F)(F)F	none
COCCc1noc([C@@H]2CN(Cc3ccccc3F)C[C@H]2CO)n1	none
CCc1cc(=O)n(CC(=O)Nc2ccc(C(F)(F)F)cc2)c(N2CCOCC2)n1	none
CCN(CC)S(=O)(=O)c1ccc(C(=O)NCCSc2c(-c3ccc(C)cc3)[nH]c3ccccc23)cc1	Pf Dd2 inh 10µM
CC(=O)c1ccc(NC(=O)c2cc3sccc3n2Cc2ccc(F)cc2)cc1	none
Cc1noc(C)c1-c1cc2cc(CN(C)C)oc2c(Nc2ccncn2)n1	none
COc1ccc2oc(CNC(=O)c3cc(CC(C)C)nn3C)nc2c1	none
O=C1c2c(nc(COc3cc(F)cc(F)c3)n2Cc2ccccc2)NCCN1Cc1ccccc1	none
O=S1(=O)N(Cc2ccccc2)CCCN1Cc1cccc(Cl)c1	none
CC(C)CC(=O)N1CCc2nnc([C@@H]3C[C@@H](O)CN3C)n2CC1	none
CC(C)C(=O)N1Cc2ccccc2CC2(CCCCN2Cc2ccncc2)C1 (stereo not drawn)	Pf Dd2 inh 8.9µM
CCN1CCN(C(=O)c2ccc(-c3nnc4ccc(NC(=O)C5CC5)cn34)cc2)CC1	Pf Dd2 inh 0.45µM
Cc1ccc(-c2cccc(CN)c2)cc1Cl	Pf Dd2 inh 11µM
COc1ncccc1Nc1cnc2ccc(N(C)C)nn12	none
CCC(=O)N1CCc2cc(S(=O)(=O)NC(C(=O)NCc3ccccc3Cl)C(C)C)ccc21 (stereo not drawn)	none
Cc1nn(Cc2ccccc2)c(C)c1[C@@H]1C=C[C@@H](NC(=O)CSCC(=O)O)C1	none
COc1ccc(Nc2cc(C(=O)NCCc3ccccc3)c3ccccc3n2)cc1OC	none
CC(=O)NC1(C)CCN(Cc2ccc(-c3ccc(N4CCOCC4)cc3)cc2)C1 (stereo not drawn)	none
COc1ncccc1-c1nc(N2CCOCC2)cc2c1CN(CC(F)(F)F)C2=O	none
O=C(Nc1cccc(-n2cccn2)c1)C1CCCN(C(=O)N2CCOCC2)C1 (stereo not drawn)	none
O=C(C1CC=CC1)N1C[C@@H](COc2ccncc2)[C@H](c2ccccn2)C1	none
COc1ccc(-n2nc(C(=O)NCCc3ccc(OC)c(OC)c3)c3c4ccccc4n(C)c3c2=O)cc1	Pf Dd2 inh 3.2µM
COCC(=O)N1CCCC(C(=O)NCc2nncn2C2CCCCC2)C1 (stereo not drawn)	none
CN1CCN(c2nc3c(S(=O)(=O)c4ccccc4)nnn3c3ccsc23)CC1	none
Cc1nc(C)c(C)c(N2CCC(Oc3ccc4ccccc4c3)(C(=O)O)CC2)n1	none
